Experimental data as given in the supplement of paper PMC11732987, “Enantioselective OTUD7B fragment discovery through chemoproteomics screening and high-throughput optimisation” (Communications Chemistry, 2025).

Columns and labels:
Experiment in all cases: log2 ratio of Biotin-Ahx-Ub-VS probe labelling (fragment/DMSO); higher = less target engagement (more negative = stronger competition), active = hit call of the paper (q ≤ 0.05, log2 ratio ≤ -1)
Details in all cases: compound concentration: 200 uM; treatment time: 3 h
USP34 = USP34 (UniProt Q70CQ2)
USP34, sequence (Q70CQ2 whole entry, the tested form may be a part): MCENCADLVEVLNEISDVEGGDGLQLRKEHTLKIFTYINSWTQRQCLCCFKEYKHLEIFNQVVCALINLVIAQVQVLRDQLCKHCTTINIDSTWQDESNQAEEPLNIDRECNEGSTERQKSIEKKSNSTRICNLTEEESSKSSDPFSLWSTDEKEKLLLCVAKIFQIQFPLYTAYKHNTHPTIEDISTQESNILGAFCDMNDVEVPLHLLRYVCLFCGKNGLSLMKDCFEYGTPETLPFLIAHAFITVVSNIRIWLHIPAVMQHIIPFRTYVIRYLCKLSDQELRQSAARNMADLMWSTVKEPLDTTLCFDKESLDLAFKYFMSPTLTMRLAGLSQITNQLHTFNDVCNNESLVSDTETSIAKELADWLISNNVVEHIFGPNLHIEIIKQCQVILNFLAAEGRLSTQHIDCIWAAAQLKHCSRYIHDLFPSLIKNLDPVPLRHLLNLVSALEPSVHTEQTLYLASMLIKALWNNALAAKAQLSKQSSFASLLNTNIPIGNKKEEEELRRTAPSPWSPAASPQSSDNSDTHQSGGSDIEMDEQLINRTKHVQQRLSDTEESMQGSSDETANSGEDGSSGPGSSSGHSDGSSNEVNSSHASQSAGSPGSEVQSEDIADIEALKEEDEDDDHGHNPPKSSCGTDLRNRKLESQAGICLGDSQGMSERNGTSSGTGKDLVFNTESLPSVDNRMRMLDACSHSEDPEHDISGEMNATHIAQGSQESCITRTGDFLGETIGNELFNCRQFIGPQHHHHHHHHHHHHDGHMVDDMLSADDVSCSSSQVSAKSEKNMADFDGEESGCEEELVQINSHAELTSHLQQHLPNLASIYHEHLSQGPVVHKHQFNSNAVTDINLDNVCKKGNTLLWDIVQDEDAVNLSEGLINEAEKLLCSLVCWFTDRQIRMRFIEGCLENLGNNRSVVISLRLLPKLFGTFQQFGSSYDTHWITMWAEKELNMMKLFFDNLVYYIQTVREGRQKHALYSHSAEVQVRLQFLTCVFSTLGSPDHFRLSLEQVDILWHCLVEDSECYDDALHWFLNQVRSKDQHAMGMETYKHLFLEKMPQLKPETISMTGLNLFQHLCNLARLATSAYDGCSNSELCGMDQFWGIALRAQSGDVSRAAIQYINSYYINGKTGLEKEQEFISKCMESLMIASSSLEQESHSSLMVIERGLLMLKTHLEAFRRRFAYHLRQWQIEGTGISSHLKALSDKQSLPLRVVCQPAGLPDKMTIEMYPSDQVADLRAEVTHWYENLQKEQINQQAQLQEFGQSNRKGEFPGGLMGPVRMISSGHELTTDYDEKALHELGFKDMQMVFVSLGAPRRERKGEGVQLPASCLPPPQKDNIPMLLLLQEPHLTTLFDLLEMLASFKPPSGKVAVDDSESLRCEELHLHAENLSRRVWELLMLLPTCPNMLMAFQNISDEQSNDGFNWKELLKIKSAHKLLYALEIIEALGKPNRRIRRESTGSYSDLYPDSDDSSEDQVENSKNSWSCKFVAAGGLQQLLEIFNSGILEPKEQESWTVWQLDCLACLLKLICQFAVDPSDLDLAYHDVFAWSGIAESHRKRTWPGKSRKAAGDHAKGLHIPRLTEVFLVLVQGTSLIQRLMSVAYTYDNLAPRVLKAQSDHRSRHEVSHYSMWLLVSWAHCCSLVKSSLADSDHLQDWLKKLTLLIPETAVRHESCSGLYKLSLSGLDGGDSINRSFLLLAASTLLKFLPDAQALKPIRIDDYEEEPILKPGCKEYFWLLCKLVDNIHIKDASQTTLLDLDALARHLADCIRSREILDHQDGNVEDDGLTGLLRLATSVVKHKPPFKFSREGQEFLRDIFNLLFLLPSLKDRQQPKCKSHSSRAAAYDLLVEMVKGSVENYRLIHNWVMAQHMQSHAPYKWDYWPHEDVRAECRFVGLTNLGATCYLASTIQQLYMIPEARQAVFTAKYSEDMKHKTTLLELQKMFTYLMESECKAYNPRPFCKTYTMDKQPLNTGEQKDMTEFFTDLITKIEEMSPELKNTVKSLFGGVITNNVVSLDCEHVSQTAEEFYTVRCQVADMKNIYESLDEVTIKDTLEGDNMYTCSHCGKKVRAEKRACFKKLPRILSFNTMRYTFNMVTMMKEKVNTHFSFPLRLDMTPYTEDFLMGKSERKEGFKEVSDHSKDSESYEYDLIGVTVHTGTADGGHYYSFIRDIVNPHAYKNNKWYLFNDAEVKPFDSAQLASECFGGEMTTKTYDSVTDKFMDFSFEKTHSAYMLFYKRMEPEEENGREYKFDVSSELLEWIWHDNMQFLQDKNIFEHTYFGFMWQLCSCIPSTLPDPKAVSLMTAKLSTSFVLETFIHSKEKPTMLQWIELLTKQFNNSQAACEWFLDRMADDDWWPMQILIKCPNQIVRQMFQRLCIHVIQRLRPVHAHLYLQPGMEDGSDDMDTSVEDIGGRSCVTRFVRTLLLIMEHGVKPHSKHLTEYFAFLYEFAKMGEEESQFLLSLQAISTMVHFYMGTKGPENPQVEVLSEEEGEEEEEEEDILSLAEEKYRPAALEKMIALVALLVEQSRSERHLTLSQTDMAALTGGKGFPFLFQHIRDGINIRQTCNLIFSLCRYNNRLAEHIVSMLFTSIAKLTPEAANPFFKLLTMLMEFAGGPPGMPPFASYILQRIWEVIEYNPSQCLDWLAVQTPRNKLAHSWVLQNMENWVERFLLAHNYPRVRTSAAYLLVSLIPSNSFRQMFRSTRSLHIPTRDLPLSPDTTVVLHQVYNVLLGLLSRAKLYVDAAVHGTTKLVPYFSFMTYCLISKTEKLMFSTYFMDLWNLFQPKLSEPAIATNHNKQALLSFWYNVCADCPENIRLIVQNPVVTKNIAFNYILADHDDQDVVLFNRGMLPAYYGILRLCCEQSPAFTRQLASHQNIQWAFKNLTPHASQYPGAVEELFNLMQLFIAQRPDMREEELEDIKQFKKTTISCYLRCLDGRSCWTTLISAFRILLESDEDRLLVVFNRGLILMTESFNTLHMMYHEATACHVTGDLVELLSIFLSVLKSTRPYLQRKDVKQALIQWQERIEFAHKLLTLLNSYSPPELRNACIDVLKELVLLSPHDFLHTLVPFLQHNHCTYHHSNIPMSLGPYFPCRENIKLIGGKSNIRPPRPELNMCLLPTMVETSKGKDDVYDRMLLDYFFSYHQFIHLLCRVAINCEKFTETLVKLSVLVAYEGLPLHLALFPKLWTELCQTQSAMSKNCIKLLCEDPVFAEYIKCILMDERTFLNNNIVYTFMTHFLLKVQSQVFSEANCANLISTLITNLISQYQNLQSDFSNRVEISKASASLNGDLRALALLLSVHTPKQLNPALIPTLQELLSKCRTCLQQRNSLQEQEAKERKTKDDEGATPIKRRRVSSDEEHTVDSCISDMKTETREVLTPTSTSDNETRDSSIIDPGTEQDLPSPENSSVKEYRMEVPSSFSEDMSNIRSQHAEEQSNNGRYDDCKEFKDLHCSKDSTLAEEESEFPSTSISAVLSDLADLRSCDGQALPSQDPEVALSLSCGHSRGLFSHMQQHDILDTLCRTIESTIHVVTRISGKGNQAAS
How it was run: (§1)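 HEK293T lysate in Tris/CHAPS/IGEPAL buffer with protease inhibitors (495 µg per sample) was given fragment at 200 µM or vehicle for 3 h, in triplicate. It then received Biotin-Ahx-Ub-VS at 0.5 µM final for 1 h. Labelled DUBs were NeutrAvidin-enriched, digested with LysC and trypsin, and run by diaPASEF LC-MS/MS. Values are average log2 fragment/vehicle ratios by unpaired t-test on global-median-normalised Spectronaut quantities of proteins with ≥2 unique peptides.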

USP36 = biological target: T1, USP36 (UniProt Q9P275)
T1 sequence (whole entry): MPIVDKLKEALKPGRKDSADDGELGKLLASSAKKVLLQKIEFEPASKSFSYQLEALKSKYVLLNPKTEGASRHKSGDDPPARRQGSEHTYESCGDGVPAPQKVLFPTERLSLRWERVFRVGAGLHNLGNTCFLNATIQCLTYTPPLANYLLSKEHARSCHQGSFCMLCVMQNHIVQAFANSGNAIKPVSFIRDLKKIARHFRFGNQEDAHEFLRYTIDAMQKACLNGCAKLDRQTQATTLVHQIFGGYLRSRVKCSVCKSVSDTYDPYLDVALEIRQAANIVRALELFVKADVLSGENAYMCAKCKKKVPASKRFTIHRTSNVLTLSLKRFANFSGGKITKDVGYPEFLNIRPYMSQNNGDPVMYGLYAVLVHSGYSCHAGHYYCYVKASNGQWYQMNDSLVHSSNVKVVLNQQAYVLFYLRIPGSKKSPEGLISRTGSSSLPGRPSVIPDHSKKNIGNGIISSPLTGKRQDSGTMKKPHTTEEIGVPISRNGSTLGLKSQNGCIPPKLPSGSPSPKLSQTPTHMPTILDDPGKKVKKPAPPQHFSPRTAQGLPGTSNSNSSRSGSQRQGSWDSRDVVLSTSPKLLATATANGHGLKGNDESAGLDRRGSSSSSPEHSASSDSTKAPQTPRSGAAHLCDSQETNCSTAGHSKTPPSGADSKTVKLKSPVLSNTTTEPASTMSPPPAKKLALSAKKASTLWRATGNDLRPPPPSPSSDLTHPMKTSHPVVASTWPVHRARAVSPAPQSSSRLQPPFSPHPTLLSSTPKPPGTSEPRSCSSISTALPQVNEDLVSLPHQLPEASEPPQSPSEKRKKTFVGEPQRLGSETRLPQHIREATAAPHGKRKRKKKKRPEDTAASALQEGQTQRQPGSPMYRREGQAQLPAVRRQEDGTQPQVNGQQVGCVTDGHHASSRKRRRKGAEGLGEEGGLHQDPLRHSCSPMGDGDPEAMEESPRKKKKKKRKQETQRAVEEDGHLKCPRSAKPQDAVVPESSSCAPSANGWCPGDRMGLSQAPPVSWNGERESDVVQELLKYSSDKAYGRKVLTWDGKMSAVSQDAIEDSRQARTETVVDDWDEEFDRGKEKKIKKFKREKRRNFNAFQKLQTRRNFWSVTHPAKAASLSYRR
How it was run: as §1

USP38 = biological target: T2, USP38 (UniProt Q8NB14)
T2 sequence (whole entry): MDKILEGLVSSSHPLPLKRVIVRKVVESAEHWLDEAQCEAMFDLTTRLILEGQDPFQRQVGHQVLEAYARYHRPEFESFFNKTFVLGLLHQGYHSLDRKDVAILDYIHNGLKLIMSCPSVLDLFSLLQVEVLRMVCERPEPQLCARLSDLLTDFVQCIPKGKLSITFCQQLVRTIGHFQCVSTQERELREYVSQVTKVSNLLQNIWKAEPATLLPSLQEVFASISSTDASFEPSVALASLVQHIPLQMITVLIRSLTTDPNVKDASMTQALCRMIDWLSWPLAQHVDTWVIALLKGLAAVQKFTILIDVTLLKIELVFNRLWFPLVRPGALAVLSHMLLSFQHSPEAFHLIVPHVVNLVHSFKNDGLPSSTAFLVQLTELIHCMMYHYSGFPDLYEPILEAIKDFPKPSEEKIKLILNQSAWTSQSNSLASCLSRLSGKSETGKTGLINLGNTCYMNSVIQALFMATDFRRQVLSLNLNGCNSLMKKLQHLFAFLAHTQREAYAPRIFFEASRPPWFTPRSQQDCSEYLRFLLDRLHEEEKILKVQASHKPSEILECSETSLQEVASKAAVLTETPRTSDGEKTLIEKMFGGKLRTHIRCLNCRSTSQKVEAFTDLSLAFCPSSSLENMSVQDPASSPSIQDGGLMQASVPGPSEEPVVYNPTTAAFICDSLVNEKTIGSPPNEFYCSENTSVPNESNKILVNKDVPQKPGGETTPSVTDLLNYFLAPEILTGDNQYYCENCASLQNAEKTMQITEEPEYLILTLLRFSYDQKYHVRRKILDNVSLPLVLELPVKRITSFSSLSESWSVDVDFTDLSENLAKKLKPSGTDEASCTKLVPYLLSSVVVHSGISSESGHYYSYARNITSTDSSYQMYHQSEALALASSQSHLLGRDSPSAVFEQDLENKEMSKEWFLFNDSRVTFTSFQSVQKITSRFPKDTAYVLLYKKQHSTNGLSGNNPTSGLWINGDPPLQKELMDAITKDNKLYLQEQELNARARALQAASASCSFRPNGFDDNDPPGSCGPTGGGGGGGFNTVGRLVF
How it was run: as §1

USP39 = biological target: T3, USP39 (UniProt Q53GS9)
T3 sequence (whole entry): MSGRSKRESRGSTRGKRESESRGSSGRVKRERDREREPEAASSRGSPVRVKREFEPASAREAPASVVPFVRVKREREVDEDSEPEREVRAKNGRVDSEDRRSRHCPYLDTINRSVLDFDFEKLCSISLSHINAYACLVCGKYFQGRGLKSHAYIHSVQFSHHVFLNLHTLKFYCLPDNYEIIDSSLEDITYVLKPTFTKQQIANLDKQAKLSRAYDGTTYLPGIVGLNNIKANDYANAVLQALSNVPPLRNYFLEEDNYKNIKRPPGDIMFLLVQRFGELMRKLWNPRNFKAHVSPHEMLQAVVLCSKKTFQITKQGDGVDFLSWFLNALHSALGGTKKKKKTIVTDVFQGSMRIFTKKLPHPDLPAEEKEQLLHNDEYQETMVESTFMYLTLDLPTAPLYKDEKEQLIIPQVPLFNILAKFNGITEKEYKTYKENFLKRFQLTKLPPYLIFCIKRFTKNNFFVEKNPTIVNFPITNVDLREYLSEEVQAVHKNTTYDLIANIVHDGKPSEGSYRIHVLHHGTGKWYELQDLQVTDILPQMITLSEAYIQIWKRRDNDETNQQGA
How it was run: as §1

USP4 = biological target: T4, USP4 (UniProt Q13107)
T4 sequence (whole entry): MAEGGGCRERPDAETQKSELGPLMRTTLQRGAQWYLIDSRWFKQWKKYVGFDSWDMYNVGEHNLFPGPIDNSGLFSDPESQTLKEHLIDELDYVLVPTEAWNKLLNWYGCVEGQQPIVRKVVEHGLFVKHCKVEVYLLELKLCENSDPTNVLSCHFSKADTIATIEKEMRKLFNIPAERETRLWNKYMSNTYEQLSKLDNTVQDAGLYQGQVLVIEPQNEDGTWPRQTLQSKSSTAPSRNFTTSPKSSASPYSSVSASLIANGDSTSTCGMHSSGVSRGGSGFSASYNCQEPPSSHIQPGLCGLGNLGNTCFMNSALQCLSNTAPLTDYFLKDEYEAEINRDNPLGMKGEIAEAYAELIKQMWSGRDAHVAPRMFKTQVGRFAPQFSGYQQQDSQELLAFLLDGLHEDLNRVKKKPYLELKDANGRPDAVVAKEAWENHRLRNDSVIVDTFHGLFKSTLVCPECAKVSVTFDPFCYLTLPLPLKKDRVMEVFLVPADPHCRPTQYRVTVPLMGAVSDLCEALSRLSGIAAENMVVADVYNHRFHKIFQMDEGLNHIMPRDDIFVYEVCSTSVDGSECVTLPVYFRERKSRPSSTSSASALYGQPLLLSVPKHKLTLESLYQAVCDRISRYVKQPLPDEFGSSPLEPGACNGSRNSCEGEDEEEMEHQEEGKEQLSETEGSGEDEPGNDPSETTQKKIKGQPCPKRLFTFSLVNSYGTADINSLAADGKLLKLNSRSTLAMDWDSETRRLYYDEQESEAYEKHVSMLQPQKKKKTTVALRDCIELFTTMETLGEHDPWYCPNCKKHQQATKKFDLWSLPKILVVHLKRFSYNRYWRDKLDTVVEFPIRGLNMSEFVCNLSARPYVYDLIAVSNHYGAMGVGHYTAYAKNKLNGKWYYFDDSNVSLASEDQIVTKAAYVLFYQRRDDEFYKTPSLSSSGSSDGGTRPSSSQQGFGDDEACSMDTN
How it was run: as §1

Measured: log2 ratio of Biotin-Ahx-Ub-VS probe labelling

CS(=O)(=O)c1ccc(CNC(=O)CCl)cc1
inactive: USP34 -0.0991 | USP36 -0.225 | USP38 -0.0436 | USP39 0.204 | USP4 -0.0105
